# Test results published in PubChem BioAssay.
# The source made the active and inactive calls.
# Test: optical density shifts of acrAB sulA E. coli – strain DRC41, OD650, 48 h, E. coli filamentation inducer project, primary screen (AID 1152);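 further: E. coli MC1000 strain DRC41 lacking acrAB efflux pump and sulA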
# Settings: higher = more signal, called active from +8 up or from −8 down
row,Compound,z-score
1,Cn1c(=O)n2n(c1=O)[C@H]1[C@H](O)[C@@H]3O[C@@H]3C(=NOC[C@@H](O)COCc3ccco3)[C@H]1CC2,0.301 (inactive)
2,C[C@@H]1CC[C@H]2C(=O)O[C@H](COc3ccc(C(C)(C)C)cc3)CN2[C@H]1c1ccc(Br)cc1,-0.425 (inactive)
3,C=CC[C@]1(C(=O)NCc2ccccc2)N=C(c2ccc(OCCCO)cc2)O[C@H]1c1ccccc1,-0.0491 (inactive)
4,COCCNC(=O)OCC1CCCC2(CC(OC(=O)NCCc3ccc(F)cc3)CC(CCC(=O)N[C@@H](C)C(=O)OC)O2)O1 (some centres not stated),0.622 (inactive)
5,CCOC(=O)CCN1C(=O)[C@H]2[C@H]3[C@H](O)[C@H](O)CC(=NOCc4ccccc4)[C@@H]3CC[C@H]2C1=O,-0.505 (inactive)
6,CCCNC(=O)OC[C@H]1O[C@H](CCON=CC[C@@H]2C=C[C@H](OC(C)=O)[C@@H](COC(C)=O)O2)C=C[C@@H]1Oc1ccc(OC)cc1,-0.413 (inactive)
7,O=C1[C@H]2[C@H]3[C@H](O)[C@H](O)CC(=NOC[C@@H](O)COCc4ccco4)[C@H]3CC[C@H]2C(=O)N1Cc1ccc2c(c1)OCO2,0.198 (inactive)
8,COC(=O)CC=C[C@@H](C)[C@@H](C=NO[C@@H](C)c1cc(-c2c(C)cc(C)cc2C)no1)OC,-1.45 (inactive)
9,C=C(/C(=C/C[C@@H](OC(=O)c1ccncc1)c1ccc(OCCO)cc1)c1cnc2ccccc2c1)C(C)C,1.13 (inactive)
10,CC(=O)OC[C@H]1O[C@H](CC=NOC[C@@H](C)[C@H](OCc2ccccc2)C(C)C)C=C[C@@H]1OC(C)=O,-0.0083 (inactive)

# Test: probe aLefty1 binding on compound microarray – biochemical, small-molecule microarray, 635/667 nm fluorescence, primary screen (AID 1153);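 further: score merges spot fluorescence with signal-to-noise ratio from the scanned slide images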
# Settings: higher = more signal
row,Compound,composite z-score
1,CC(C)c1ccc(NN2C(C(O)c3ccc4c(c3)OCO4)C=CC3C(=O)N(c4ccccc4)C(=O)C32)cc1 (configuration not stated),-0.0593
2,C[C@@H]1CCC2C(=O)N(Cc3ccccc3)C[C@@H](O)CN2[C@H]1c1ccc(Br)cc1 (some centres not stated),-0.0573
3,O=C1[C@H]2[C@H]3[C@H](O)[C@H](O)CC(=NO[C@@H]4O[C@H](CO)[C@@H](O)[C@H](O)[C@H]4O)[C@H]3CC[C@H]2C(=O)N1Cc1ccc2c(c1)OCO2,0.122
4,CC[C@@H](c1ccccc1)n1c(=O)n2n(c1=O)[C@H]1[C@H](O)[C@@H]3O[C@@H]3C(=NOCC=C(C)CCC=C(C)C)[C@H]1CC2,-0.241
5,CC(C)(C)N1C(=O)[C@H]2[C@H]3[C@H](O)[C@H](O)CC(=NO[C@@H]4O[C@H](CO)[C@@H](O)[C@H](O)[C@H]4O)[C@@H]3CC[C@H]2C1=O,-0.147
6,CC(C)(C)N1C(=O)[C@H]2[C@H]3[C@H](O)[C@H](O)CC(=NOCc4ccccc4)[C@@H]3CC[C@H]2C1=O,-0.0162
7,COCCOC(=O)N1C(=O)[C@@]2(c3cc(C#CCNC(N)=O)ccc31)[C@H](c1ccccc1OCCO)N1[C@H](c3ccccc3)[C@H](c3ccccc3)OC(=O)[C@H]1[C@@H]2C(=O)N1CCN(c2ncccn2)CC1,0.15
8,COc1ccc(O[C@H]2C=C[C@@H](c3ccccc3)O[C@@H]2COC(=O)N2CCCCC2)cc1,0.174
9,CCc1cccc(NC(=O)O[C@H]2[C@H](OC(=O)Nc3ccc4c(c3)OCO4)[C@@H](OC(=O)Nc3ccc4c(c3)OCO4)[C@@H](OC)O[C@@H]2CO)c1,1.01
10,CCN1C(=O)[C@H]2[C@H]3[C@H](O)[C@H](O)CC(=NOCC=C(C)CCC=C(C)C)[C@H]3CC[C@H]2C1=O,-0.0518
11,CC(C)C[C@@H]1NC(=O)[C@H]2C[C@@H](C(=O)O)[C@@H](c3ccc(O)cc3)N2C1=O,0.0455
12,CN(C)C(=O)[C@@]1(Cc2ccccc2)N=C(c2ccc(OCCCO)cc2)O[C@H]1c1ccccc1CN=[N+]=[N-],0.981
13,CO[C@@H]1COC(=O)CC=C[C@@H](C)[C@@H]2C=C[C@H](O)[C@@H](COC(=O)CCC[C@H]1C)O2,0.425
14,CC(C)CON=C1C[C@@H](O)[C@@H](O)[C@@H]2[C@@H]3C(=O)N(Cc4ccccc4)C(=O)[C@@H]3CC[C@@H]12,0.148
15,COC(=O)c1c(CC[C@@H](CO)NC(=O)N[C@H](Cc2ccccc2)Cn2cc(-c3ccccc3N)nn2)oc(C(C)=O)c1C(=O)OC,0.5
16,CO[C@@H]1COC(=O)CCC[C@@H](C)[C@H](OC)COC(=O)CCC[C@H]1C,-0.0933
17,CCOC(=O)CCN1C(=O)[C@H]2[C@H]3[C@H](O)[C@H](O)CC(=NOC[C@@H](O)COCc4ccco4)[C@@H]3CC[C@H]2C1=O,0.0861
